# The full list was thinned out, with hits kept by preference.
# LmPK inhibitor = blocks Leishmania mexicana pyruvate kinase activity. purified LmPK, Kinase-Glo ATP luminescence, 1 h. Potency, µM (highest dose often 57.5 µM), for the others: at the highest dose activity change, negative = inhibition, actives largely listed as inhibitors. hit rate 0.37% among 290,000; also: potency is read from the fitted curve at half-maximal effect; % is scaled to controls: 0 for no effect and ±100 for the full control effect
#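 In 50 mM imidazole pH 7.2 with 7 mM MgCl2, LmPK (0.1 nM) turned over PEP (0.5 mM) and ADP (0.1 mM) for 1 h at room temperature. Luciferase read-out of ATP.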
# FBPA Giardia inh = blocks Giardia fructose-bisphosphate aldolase activity; hit rate 0.71% among 290,000; A8B2U2; purified Giardia FBPA; Potency, µM (doses to about 59.6 µM), for inactives: top-dose activity, negative = inhibition, hits mostly inhibitors; AID 2451; also: potency is read from the fitted curve at half-maximal effect; % is scaled to controls: 0 for no effect and ±100 for the full control effect; nearly all actives have a fitted effect of over 55% in size
# Target sequence (A8B2U2 whole entry, looked up): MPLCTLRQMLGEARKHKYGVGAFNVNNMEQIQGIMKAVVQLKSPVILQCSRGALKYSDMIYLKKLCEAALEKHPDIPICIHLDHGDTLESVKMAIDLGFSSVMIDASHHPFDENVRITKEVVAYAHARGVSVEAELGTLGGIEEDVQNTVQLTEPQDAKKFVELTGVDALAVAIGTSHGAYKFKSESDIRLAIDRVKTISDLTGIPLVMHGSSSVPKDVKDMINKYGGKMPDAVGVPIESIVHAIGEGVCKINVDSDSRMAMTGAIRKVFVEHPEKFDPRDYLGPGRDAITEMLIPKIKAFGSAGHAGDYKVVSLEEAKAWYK
#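 40 nM FBPA preincubated 10 min at RT with compound (up to 57.5 uM final), then substrate plus GAPDH/TPI/NAD/arsenate coupling and diaphorase/resazurin added. Fluorescence read after 20 min at RT, 525/598 nm.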
# CHX counter = counter-screen hit for Shiga toxin inhibitors, cycloheximide | cell reporter, cycloheximide protein synthesis inhibition counterscreen | max response, % | hit rate 12% among 300,000; in the data active = max response mostly above about 13%, no sharp cut-off; inactive = mostly below about 14%; also: read at 38.3 µM for the half of the compounds with a filed dose; 0% is about no effect
# Tb PYK inh = T. brucei pyruvate kinase inhibition; TbPYK enzyme, Kinase-Glo Plus ATP luminescence, 45 min; Potency, µM (titrated, usually from 76.8 µM), without a hit: top-dose activity, negative = inhibition, most hits filed as inhibitors; hit rate 0.12% among 410,000; AID 624173; also: potency is read from the fitted curve at half-maximal effect; % is scaled to controls: 0 for no effect and ±100 for the full control effect; nearly all actives have a fitted effect of over 50% in size
#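 Enzyme and substrate buffer are dispensed first and compound is pin-transferred. ADP at 130 uM final then starts the reaction, which runs 45 min at room temperature. Detection reagent is added for 10 min before luminescence is imaged.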
# Shiga inhibitor = blocks Shiga toxin action in Vero cells; Vero cells, Shiga toxin protein synthesis inhibition reporter; inhibition, % at 38.7 µM; hit rate 9.2% among 290,000; in the data active = inhibition mostly above about 28%, no sharp cut-off; inactive = mostly below about 43%; also: 0% is about no effect
# RE007 growth inh = less growth of the S. pombe RE007 Vpr strain; S. pombe RE007 Vpr strain, BacTiter-Glo ATP luminescence, 24 h; hit rate 0.21% among 360,000; Potency, µM (highest dose often 92.2 µM), for inactives: top-dose activity change, negative = less growth, usual class: inhibitors; active = well fitted falling curve with a large enough effect; inconclusive = small, poorly fitted or top-dose-only effect; inactive = no such curve, though single readings can be large or run the other way; also: potency is read from the fitted curve at half-maximal effect; % is scaled to controls: 0 for no effect and ±100 for the full control effect; nearly all actives have a fitted effect of over 50% in size
#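 Fission yeast RE007 carrying one integrated HIV-1 vpr copy, seeded at OD 0.01 in PMG+AL medium with 23 nL pinned compound. Grown 24 h at 30 degrees; viability read by BacTiter-Glo luminescence after 5 min.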
# * marks the source's active call; other numbers are inactive results; ? = inconclusive; . = no result shown; + = active, no number; [ ] = dose if it differs, or a comment. Unless noted, calls follow the shape of the dose curve; as a rule, active = well fitted curve in the direction sought with a large enough effect; inconclusive = small, poorly fitted or top-dose-only effect, or another doubt; inactive = no such curve, though single readings can be large; an effect the other way counts as inactive or inconclusive.
SMILES,LmPK inhibitor,FBPA Giardia inh,CHX counter,Tb PYK inh,Shiga inhibitor,RE007 growth inh
O=C(CSc1nc2ccccc2c(=O)n1Cc1ccco1)c1ccccc1,1%,6%,24*,1%,52,2%
O=C(Cn1cnc2ccccc2c1=O)Nc1ccc2c(c1)OCCO2,2%,1%,46*,6%,90*,-4%
CCC(/C=C1\Sc2ccc(OC)cc2N1CCO)=C\c1sc2ccc(OC)cc2[n+]1CCO,14µM*,?,-5,?,-3,?
COc1ccc(C2N=C(c3ccccc3)NC(c3ccccc3)=N2)cc1,6%,0%,-3,4%,-1,0%
O=C(CN1C(=O)CCC1=O)Nc1nc(-c2nc3ccccc3s2)cs1,-1%,5%,25*,-9%,+,9%
COc1ccc(OC)c(-c2csc(NC(=O)CSc3nnnn3C)n2)c1,.,.,.,-2%,.,-15%
N#Cc1ccc(CN(Nc2ccccc2)c2ccccc2)cc1,.,.,.,1%,.,-17%
O=C(N/N=C/c1ccc(O)cc1)c1cccc(N/N=C/c2ccc(O)cc2)c1,2%,-3%,37*,-4%,60*,1%
CC12CCC(C(=O)Nc3nc4ccc(Br)cc4s3)(OC1=O)C2(C)C (configuration not stated),-1%,1%,33*,1%,94*,-18%
CCc1ccc(NS(=O)(=O)c2ccc3[nH]cc(C(=O)NCc4ccc(C)cc4)c(=O)c3c2)cc1,.,.,.,-3%,.,.
C/C(=N\Nc1ccc(Cl)c(C(=O)O)c1)c1ccc(Br)s1,5%,-18%,59*,-12%,153*,-12%
COc1cc(C(C)=O)ccc1Oc1ncnc2c1cnn2-c1ccc(F)cc1,1%,2%,54*,2%,106*,1%
COc1cccc(/C=N/NC(=O)CSCC(=O)Nc2ccccc2)c1O,3%,14%,-4,-10%,-23,7%
C=CCc1cccc2cc(C(=O)Nc3ccc(CC(=O)O)cc3)c(=O)oc12,2%,8%,-1,-1%,-2,-1%
CCOc1ccc(NS(=O)(=O)c2ccc3c(c2)NC(=O)CCS3)cc1,.,.,.,0%,.,.
Fc1ccc(-c2cnc[nH]2)cc1,8%,-7%,23*,4%,35,2%
Cc1cc(C)nc(Nc2n[nH]c(C)n2)n1,9%,-17%,-3,2%,-1,-3%
c1ccc(CCNc2ncnc3c2cnn3-c2ccccc2)cc1,-3%,2%,44*,-13%,66*,-24%
CCOC(=O)C(C)Sc1ncc(-c2ccccc2)cn1 (configuration not stated),-1%,4%,58*,-2%,70*,-14%
Cc1ccc2c(CC(=O)NC3=NCCS3)coc2c1,3%,-1%,29*,2%,58*,-3%
CC(C)(C)S(=O)(=O)Cc1nc(-c2ccc(Cl)c(Cl)c2)cs1,6%,-10%,30*,-5%,65*,13%
CCOc1cccc(C(=O)Nc2ccccc2N2CCN(C(=O)C(C)C)CC2)c1,0%,7%,5,6%,30,-3%
Cc1nc(/C(N)=N/OC(=O)c2ccccc2Cl)c(C(F)(F)F)o1,13µM*,0%,52*,-21%,91*,-8%
Cc1ccccc1C(=O)NNC(=O)CSc1nc(-c2ccccc2)cc(=O)[nH]1,-6%,2%,-3,0%,-6,20%
CC[C@]12c3[nH]c4ccc(Cl)cc4c3CCN1C(=O)[C@@H](CC(=O)NC/C=C(\C)CCC=C(C)C)C[C@@H]2C(=O)N1CCN(C(=O)C2CC2)CC1,.,.,.,0%,.,1%
SMILES,LmPK inhibitor,FBPA Giardia inh,CHX counter,Tb PYK inh,Shiga inhibitor,RE007 growth inh
O=C(Cc1ccccc1)N1CCc2ccccc21,0%,21%,27*,-8%,40*,-13%
CCCC(=O)Nc1ccc(-c2csc(-c3cccnc3)n2)cc1,3%,16%,11,-4%,44,5%
CCOCCCn1c(SCC(=O)OCC)nc2c(sc3ccccc32)c1=O,.,.,.,-2%,.,.
O=C(Nc1ccccc1Cl)OC1CCCCC1,-1%,9%,22,-2%,100*,44%
Cc1ccc2sc(NC(=O)c3ccc4c(c3)OCCO4)nc2c1C,.,.,.,7%,.,.
CCOC(=O)N1CCN(C(=O)c2cc(C)no2)CC1,2%,4%,-9,1%,-13,12%
Cn1nc(C(=O)Nc2ccc3c(c2)OCO3)c2ccccc2c1=O,3%,1%,5,1%,1,14%
O=C1OC(c2ccc(F)cc2)=C/C1=C\c1ccc(O)cc1,2%,23%,14*,-4%,40,-15%
CCCSc1nc(NCc2ccco2)c2c3c(sc2n1)COC(C)(C)C3,5%,-13%,26,-6%,46*,-4%
CN(C)CCN(C(=O)c1ccc(C(=O)c2ccccc2)cc1)c1nc2cc3c(cc2s1)OCO3,3%,.,10*,-8%,21,-22%
CC(=O)c1cccc(NC(=O)CSCc2ccc(Br)cc2)c1,1%,1%,-1,5%,-4,16%
COC(=O)CSc1nc2ccc(N)cc2s1,3%,?,19*,-7%,25,-7%
CN(c1ccccc1)S(=O)(=O)c1ccc(Cl)c(C(=O)NCC(c2ccco2)N2CCCC2)c1 (configuration not stated),.,.,.,2%,.,1%
Cc1ccccc1-c1nc2sc3c(c2c(=O)n1N)CCCC3,6%,0%,43*,9%,75*,-26%
O=[N+]([O-])c1ccc2cn(-c3ccccc3)nc2c1,-10%,-5%,54*,-7%,52*,?
CC(c1ccc(F)cc1)n1c(-c2cccs2)n[nH]c1=S (configuration not stated),?,-7%,-1,7.1µM*,19,-3%
O=C(Nc1ncccc1O)c1ccc(S(=O)(=O)Nc2ccccc2)cc1,.,.,.,1%,.,1%
CCOC(=O)c1c(C)nc(-c2ccccc2)nc1N,0%,-16%,33*,3%,123*,?
N#Cc1ccccc1S(=O)(=O)Nc1ccc2c(c1)C(=O)OC2,-1%,1%,-1,3%,-10,-13%
O=C(NCC1CCCO1)Nc1cccc(Cl)c1 (configuration not stated),-5%,-1%,17*,5%,27*,-6%
COc1ccc(-c2csc(Nc3cccc(C)n3)n2)cc1C,-3%,3%,56*,0%,79*,-6%
Cc1nn(C)cc1CN(C)C(=O)C1CCC(=O)N(CCc2cccc(F)c2)C1 (configuration not stated),.,.,.,-3%,.,3%
Cc1csc2ncc(C(=O)Nc3ccccc3F)c(=O)n12,-8%,5%,24*,2%,31,-14%
CC(C)(C)OC(=O)N/N=C/c1cccc([N+](=O)[O-])c1,7%[11.5 µM],19%,50*,1%,82*,0%
CCn1c(SCC(=O)c2cc(C)n(CC3CCCO3)c2C)nc2ccccc21 (configuration not stated),6%,-13%,37*,-23%,35,5%
COc1ccc(C(=O)Cc2ccc(OC)c(OC)c2)cc1,5%,-4%,56*,2%,53*,-3%
